This note sets out measurements from PubChem BioAssay (Tox21).

Results filed as inconclusive are left out. Active and inactive are the calls of the source. Unless noted, calls follow the shape of the full dose curve.

A short description of test [1]: Nuclear factor erythroid 2-related factor 2/antioxidant responsive element (Nrf2/ARE) small molecule agonists: luciferase reporter gene qHTS assay in human keratinocytes (AID 1919969; also: nearly all actives have a fitted effect of over 35% in size). (In a reporter assay the amount or activity of a reporter protein is the signal.)
The target in test [2] is Gonadotropin-releasing hormone receptor (Homo sapiens) (UniProt P30968). In words: Human gonadotropin-releasing hormone receptor (GnRHR) small molecule agonists, calcium flux assay in GnRHR-HEK293 cells (AID 1920063). Also: nearly all actives have a fitted effect of over 35% in size. Also: potency is read from the fitted curve at half-maximal effect. In short, it runs like this: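 Compounds dissolved in DMSO are pin-transferred onto dye-loaded GnRHR-HEK293 cells, which were seeded 18 h before at 37 C/5% CO2. Calcium signal is read as fluorescence intensity at 1 s intervals for 3 min.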

Test [3] concerns the target KiSS-1 receptor (Homo sapiens) (UniProt Q969F8). In words: Human kisspeptin (KISS1R) small molecule agonists, calcium flux assay in KISS1R-HEK293 cells (AID 1920064; active = well fitted activation curve with a large enough effect in the repeat runs). In short, it runs like this:
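Cell line: HEK293, stable human KISS1R. Dye loading 1 h at 37 C after 18 h culture. Read: kinetic fluorescence, 480/540 nm, 3 min at 1 s intervals.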
(Calcium assays in cells follow changes in intracellular calcium, usually with a dye or a luminescent sensor.)

Test [4] can be described thus: G protein-coupled receptor (GPCR) small molecule agonists, calcium flux assay: HEK293 wild type cell line counter screen (AID 1920065). In short, it runs like this: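 Tox21 10K compounds, 15 concentrations each in triplicate, pin-transferred in DMSO onto dye-loaded cells; kinetic read at 480/540 nm for 3 min, 1 s intervals.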
The nature of test [5]: p53 small molecule agonists, cell-based qHTS assay with human liver microsomes (AID 1963577). In short, it runs like this: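 p53RE-bla reporter cells were pre-incubated 5 h at 37 C, then treated with compounds plus human liver microsomes (0.5 mg/mL final) and NADPH (0.5 mg/mL final) for 16 h at 37 C. Beta-lactamase activity was read by LiveBLAzer fluorescence after 2 h at room temperature.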
On the technique in general: qHTS replaces the single test concentration by a dilution series.

Test [6] can be described thus: p53 small molecule agonists, cell-based qHTS assay with rat liver microsomes (AID 1963578). In short, it runs like this: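 p53RE-bla cells were exposed to compounds together with rat liver microsomes (0.5 mg/mL final) and NADPH (0.5 mg/mL final) for 16 h at 37 C, then read by LiveBLAzer beta-lactamase fluorescence after 2 h at room temperature.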
Test [7] in a line: p53 small molecule agonists, cell-based qHTS assay with human liver microsomes: qHTS cell viability counter screen (AID 1963579). Also: nearly all actives have a fitted effect of over 45% in size. In short, it runs like this: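 p53RE-bla cells (4,000/well) were pre-incubated 5 h at 37 C, then given compounds in DMSO plus human liver microsomes (0.5 mg/mL final) and NADPH (0.5 mg/mL final) for 16 h at 37 C. Viability was read by CellTiter-Glo luminescence.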

A short description of test [8]: p53 small molecule agonists, cell-based qHTS assay with rat liver microsomes: qHTS cell viability counter screen (AID 1963580). Also: nearly all actives have a fitted effect of over 45% in size. In short, it runs like this:
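Counter screen for cytotoxicity under metabolic activation: rat liver microsomes and NADPH, 0.5 mg/mL final each, added with compounds to p53RE-bla HCT-116 cells; 16 h at 37 C, then ATP luminescence read.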

Test [9] is described as follows: p53 small molecule agonists, cell-based qHTS assay: qHTS cell viability counter screen (AID 1963581). Also: nearly all actives have a fitted effect of over 45% in size. Also: potency is read from the fitted curve at half-maximal effect. In short, it runs like this: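 ATP content measured by luminescence in HCT-116 p53RE-bla cells treated 16 h at 37 C, same wells as the reporter screen.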
Test [10] is described as follows: p53 small molecule agonists, cell-based qHTS assay (AID 1963582; active = well fitted activation curve with a large enough effect in the signal ratio in the repeat runs, not every such curve was filed as active; the % refers to the signal ratio). In short, it runs like this: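 16 h compound exposure (37 C) of p53 response element–bla cells, preceded by 5 h recovery at 37 C/5% CO2; read-out via LiveBLAzer B/G FRET substrate, 2 h RT, fluorescence intensity.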
For test [11], the target named is 5-hydroxytryptamine receptor 2A (Homo sapiens) (UniProt P28223). The test is described as follows: 5-hydroxytryptamine receptor 2A (HTR2A) small molecule agonists, cell-based qHTS assay (AID 1963587). Also: nearly all actives have a fitted effect of over 30% in size. In short, it runs like this: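 HTR2A-CHO cells, plated 18 h at 37 C/5% CO2, dye-loaded 1 h at 37 C; compounds in DMSO added by pin tool (agonist mode). Intracellular calcium flux read as kinetic fluorescence on FDSS over 2 min at 1 s intervals.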

For test [12], the target named is Muscarinic acetylcholine receptor M1 (Homo sapiens) (UniProt P11229). In words: Cholinergic receptor muscarinic 1 (CHRM1) small molecule antagonists, cell-based qHTS assay (AID 1963588). Also: nearly all actives have a fitted effect of over 40% in size. In short, it runs like this:
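Compounds were tested at 15 concentrations in three independent runs. Dye-loaded CHRM1-CHO cells were exposed 5 min at room temperature before stimulation by acetylcholine added at 50nM. Intracellular calcium was read kinetically on FDSS for 3 min.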

Test [13] shares this target. The test is described as follows: Cholinergic receptor muscarinic 1 (CHRM1) small molecule agonists, cell-based qHTS assay (AID 1963589). Also: nearly all actives have a fitted effect of over 35% in size. In short, it runs like this: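 Homogeneous fluorescence calcium flux, agonist mode. Human M1-expressing CHO cells; compound dosed at 15 concentrations, three independent runs; signal sampled every 1 sec.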
The nature of test [14]: cAMP Responsive Elements (CRE) small molecule agonists, cell-based qHTS assay (AID 1963590). In short, it runs like this:
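HEK 293T cells stably bearing CRE-bla were plated at 2,000 cells per well and rested 18 h. Compounds, positive controls or DMSO were added for 3 h at 37 C. LiveBLAzer B/G substrate was then loaded for 2 h at room temperature.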

Test [15] can be described thus: cAMP Responsive Elements (CRE) small molecule antagonists, cell-based qHTS assay (AID 1963591; active = well fitted inhibition curve with a large enough effect in the signal ratio in the repeat runs, not every such curve was filed as active; the % refers to the signal ratio). In short, it runs like this: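 First, CRE-bla HEK293T cells settled 18 h at 37 C. Next, compound and 0.25 uM final NKH477 were applied for 3 h. Last, LiveBLAzer B/G substrate was loaded for 2 h at room temperature.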
The target of test [16] is Beta-2 adrenergic receptor (Homo sapiens) (UniProt P07550). In words: Adrenergic beta2 receptor (ADRB2) small molecule antagonists, cell-based qHTS assay (AID 1963592). Also: series mostly up to about 92 µM; nearly all actives have a fitted effect of over 50% in size. In short, it runs like this: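 Assay format: CHO-ADRB2 cells, 18-20hr seeding at 37C/5% CO2, then compound plus 1nM isoproterenol agonist mix for 0.5hr RT. Homogeneous time-resolved fluorescence cAMP detection after 1hr, expressed as 665/615 nm ratio.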

Test [17] concerns the target D(2) dopamine receptor (Homo sapiens) (UniProt P14416). In words: Dopamine D2 receptor (DRD2) small molecule agonists, cell-based qHTS assay (AID 1963594). Also: nearly all actives have a fitted effect of over 35% in size. In short, it runs like this:
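HEK293 cells stably expressing DRD2 were cultured 24 h at 37 C, then given Ro20-1724 (0.1 mM final) and compounds for 10 min at room temperature. NKH477 (200nM) was then added for 30 min. cAMP was read by HTRF.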

For test [18] the target is unchanged. In words: Dopamine D2 receptor (DRD2) small molecule antagonists, cell-based qHTS assay (AID 1963595; active = well fitted inhibition curve with a large enough effect in the signal ratio in the repeat runs, with a control signal flat; the % refers to the signal ratio). In short, it runs like this: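 Antagonist mode in DRD2-HEK293 cells: after compound addition with 0.1 mM Ro20-1724, cells received quinpirole (12 nM) and NKH477 (200 nM) for 30 min at room temperature; HTRF cAMP read after 1 h detection.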
The target in test [19] is 5-hydroxytryptamine receptor 2A (Homo sapiens) (UniProt P28223). The test is described as follows: 5-hydroxytryptamine receptor 2A (HTR2A) small molecule antagonists, cell-based qHTS assay (AID 1963586). Also: nearly all actives have a fitted effect of over 45% in size. In short, it runs like this:
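CHO cells stably expressing human HTR2A were plated for 18 h at 37 C, then loaded with calcium dye for 1 h. Compounds were preincubated 5 min at room temperature before DOI (4 nM solution) was added. Kinetic fluorescence was read for 3 min.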

Test [20] deals with Beta-2 adrenergic receptor (Homo sapiens) (UniProt P07550). In words: Adrenergic beta2 receptor (ADRB2) small molecule agonists, cell-based qHTS assay (AID 1963593).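 Also: CHO cells stably overexpressing human ADRB2.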 In short, it runs like this:
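CHO cells stably over-expressing ADRB2 were plated overnight at 37C, then dosed with compounds plus a stimulation mix containing 100uM IBMX and 25uM Ro-20-1724 for 0.5hr at room temperature. cAMP was measured by HTRF competition, 1hr.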

KiSS-1 receptor (Homo sapiens), sequence (Q969F8 whole entry, looked up): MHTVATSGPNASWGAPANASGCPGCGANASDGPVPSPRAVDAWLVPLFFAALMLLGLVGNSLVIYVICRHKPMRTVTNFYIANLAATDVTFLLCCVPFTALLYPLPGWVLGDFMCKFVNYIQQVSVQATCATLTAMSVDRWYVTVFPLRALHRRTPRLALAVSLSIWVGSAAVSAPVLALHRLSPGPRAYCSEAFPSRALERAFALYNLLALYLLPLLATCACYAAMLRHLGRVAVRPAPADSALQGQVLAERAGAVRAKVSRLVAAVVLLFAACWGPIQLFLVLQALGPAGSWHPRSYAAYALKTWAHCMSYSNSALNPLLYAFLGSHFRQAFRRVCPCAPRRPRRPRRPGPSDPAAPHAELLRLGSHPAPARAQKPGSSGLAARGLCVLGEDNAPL
Gonadotropin-releasing hormone receptor (Homo sapiens), sequence (P30968 whole entry, looked up): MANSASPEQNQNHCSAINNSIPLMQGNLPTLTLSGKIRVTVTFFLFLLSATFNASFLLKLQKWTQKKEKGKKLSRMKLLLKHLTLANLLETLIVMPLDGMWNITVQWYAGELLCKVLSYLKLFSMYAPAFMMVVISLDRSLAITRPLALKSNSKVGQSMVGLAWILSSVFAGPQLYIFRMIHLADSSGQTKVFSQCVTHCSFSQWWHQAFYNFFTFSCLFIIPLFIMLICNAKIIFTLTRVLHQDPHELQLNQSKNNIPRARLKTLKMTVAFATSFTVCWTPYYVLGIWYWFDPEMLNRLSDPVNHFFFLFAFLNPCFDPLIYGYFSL
Beta-2 adrenergic receptor (Homo sapiens), sequence (P07550 whole entry, looked up): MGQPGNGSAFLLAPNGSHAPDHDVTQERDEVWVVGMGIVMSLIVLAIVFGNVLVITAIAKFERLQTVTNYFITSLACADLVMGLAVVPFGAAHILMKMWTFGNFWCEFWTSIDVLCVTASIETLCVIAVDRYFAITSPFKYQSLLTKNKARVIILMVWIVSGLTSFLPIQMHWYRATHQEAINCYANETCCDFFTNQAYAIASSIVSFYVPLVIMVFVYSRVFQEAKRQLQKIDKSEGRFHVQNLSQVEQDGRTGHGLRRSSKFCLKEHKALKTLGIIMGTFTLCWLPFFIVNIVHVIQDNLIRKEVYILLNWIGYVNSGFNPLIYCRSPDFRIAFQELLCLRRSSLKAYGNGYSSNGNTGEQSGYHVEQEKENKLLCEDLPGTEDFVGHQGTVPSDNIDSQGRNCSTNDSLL
5-hydroxytryptamine receptor 2A (Homo sapiens), sequence (P28223 whole entry, looked up): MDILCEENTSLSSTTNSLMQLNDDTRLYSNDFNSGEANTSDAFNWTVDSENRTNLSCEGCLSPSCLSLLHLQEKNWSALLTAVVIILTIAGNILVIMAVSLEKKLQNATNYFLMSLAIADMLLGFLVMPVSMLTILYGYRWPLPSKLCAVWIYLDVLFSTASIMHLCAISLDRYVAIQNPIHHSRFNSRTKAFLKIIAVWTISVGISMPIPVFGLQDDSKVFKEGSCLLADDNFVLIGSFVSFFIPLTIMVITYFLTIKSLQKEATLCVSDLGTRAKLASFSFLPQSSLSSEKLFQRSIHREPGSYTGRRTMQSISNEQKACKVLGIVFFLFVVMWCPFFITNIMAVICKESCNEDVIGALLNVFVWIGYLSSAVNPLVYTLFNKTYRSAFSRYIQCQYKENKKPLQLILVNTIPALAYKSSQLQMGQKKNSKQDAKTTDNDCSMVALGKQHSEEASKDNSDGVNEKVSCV
Muscarinic acetylcholine receptor M1 (Homo sapiens), sequence (P11229 whole entry, looked up): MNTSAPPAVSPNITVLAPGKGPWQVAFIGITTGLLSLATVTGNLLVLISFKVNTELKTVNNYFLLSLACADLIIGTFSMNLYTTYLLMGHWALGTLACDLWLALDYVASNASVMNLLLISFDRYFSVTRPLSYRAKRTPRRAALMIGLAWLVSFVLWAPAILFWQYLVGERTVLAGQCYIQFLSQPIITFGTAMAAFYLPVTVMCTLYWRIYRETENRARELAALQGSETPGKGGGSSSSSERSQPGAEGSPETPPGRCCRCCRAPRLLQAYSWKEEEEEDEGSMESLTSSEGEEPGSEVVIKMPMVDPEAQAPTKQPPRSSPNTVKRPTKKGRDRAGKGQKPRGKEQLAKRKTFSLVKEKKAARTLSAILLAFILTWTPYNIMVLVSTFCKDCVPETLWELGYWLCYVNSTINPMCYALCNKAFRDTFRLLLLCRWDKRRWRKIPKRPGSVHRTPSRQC
D(2) dopamine receptor (Homo sapiens), sequence (P14416 whole entry, looked up): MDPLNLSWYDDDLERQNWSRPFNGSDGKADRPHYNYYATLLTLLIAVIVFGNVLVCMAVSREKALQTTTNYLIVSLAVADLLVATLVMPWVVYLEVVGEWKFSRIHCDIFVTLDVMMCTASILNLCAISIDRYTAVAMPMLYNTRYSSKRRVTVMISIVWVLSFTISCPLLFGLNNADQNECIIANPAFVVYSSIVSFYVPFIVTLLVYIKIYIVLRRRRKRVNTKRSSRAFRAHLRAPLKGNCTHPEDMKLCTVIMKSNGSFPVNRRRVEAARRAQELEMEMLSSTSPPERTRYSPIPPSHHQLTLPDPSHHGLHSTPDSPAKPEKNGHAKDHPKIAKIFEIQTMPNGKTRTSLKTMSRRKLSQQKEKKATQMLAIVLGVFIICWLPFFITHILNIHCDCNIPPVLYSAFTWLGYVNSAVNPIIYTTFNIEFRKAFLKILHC

Consider `CC(=O)c1ccccn1`, for which the Potency entry in test [1], in test [2], in test [3], in test [4], in test [5] and in test [6] was “inactive” throughout. Besides, the Potency entry in test [7], in test [8], in test [9], in test [10], in test [11] and in test [12] was “inactive” throughout. Further, the Potency entry in test [13], in test [14], in test [15], in test [16], in [17] and in [18] was “inactive” throughout.

Take `ClC/C=C/CCl`: the Potency result in [1], in test [2], in test [3], in [4], in test [5] and in [6] was “inactive” throughout. In addition, the Potency entry in test [7], in [8], in [9], in test [10], in [19] and in test [11] was “inactive” throughout. Further, the Potency result in test [13], in [14], in [15], in [16], in [20] and in test [18] was “inactive” in each case.

For the compound `C=CC(=O)OCCCC`, the Potency entry in test [1], in test [2], in [3], in test [4], in [5] and in test [6] was “inactive” each time. The Potency result in test [7], in test [8], in test [9], in [10], in test [19] and in test [11] was “inactive” each time. The Potency result in test [12], in [13], in [14], in test [15], in [16] and in test [17] was “inactive” in each case. For the same compound, in test [18], the Potency entry is “inactive”.

As for `Cc1ccncc1`, the Potency result in [1], in [2], in test [3], in [4], in [5] and in test [6] was “inactive” in each case. Besides, the Potency result in test [7], in [8], in test [9], in test [10], in test [19] and in test [11] was “inactive” each time. Also, the Potency result in [12], in test [13], in test [14], in test [17] and in test [18] was “inactive” in each case.

Regarding `O=C(c1cc(O)c(O)c(O)c1)c1ccc(O)c(O)c1O`, the Potency result in [1], in test [2], in test [3], in test [4], in test [5] and in [6] was “inactive” in each case. Also, the Potency result in [7], in test [8], in test [9], in test [19], in [11] and in [12] was “inactive” each time. For the same compound, the Potency entry in [13], in test [14] and in [18] was “inactive” throughout.

Consider `CC(O)CC(C)(C)O` (stereo not drawn), for which the Potency entry in [1], in test [2], in test [3], in [4], in [5] and in test [6] was “inactive” in each case. Besides, the Potency entry in [7], in [8], in [10], in [11], in [12] and in test [13] was “inactive” each time. The Potency result in test [14], in [15], in test [16], in [20], in test [17] and in test [18] was “inactive” throughout.

As for `CN(C)C=O`, the Potency entry in test [1], in test [2], in test [3], in test [4], in test [5] and in [6] was “inactive” throughout. In addition, the Potency entry in [7], in test [8], in [9], in test [10], in test [14] and in test [15] was “inactive” in each case. Besides, the Potency result in [16], in [20], in test [17] and in test [18] was “inactive” each time.

Consider `CCc1nc(N)nc(N)c1-c1ccc(Cl)cc1`, for which the Potency entry in test [1], in [3], in test [4], in test [5], in test [6] and in test [7] was “inactive” in each case. For the same compound, the Potency entry in [10], in test [19], in test [12], in [14], in test [15] and in test [16] was “inactive” in each case. Besides, the Potency entry in test [20], in [17] and in test [18] was “inactive” throughout. In addition, the Potency in [2] is 39.5 µM (active); in [9], 13.1 µM (active).
